Compound activity: PubChem BioAssay, National Center for Advancing Translational Sciences (NCATS)
Hits are enriched below; roughly 2.7% of the tested compounds scored in any of these assays.
ClpP mod = qHTS Assay for Activators of ClpP | ATP-dependent Clp protease proteolytic subunit (Bacillus subtilis (strain 168)), P80244 | purified B. subtilis ClpP, FRET peptide cleavage, 20 min | Potency, µM (highest dose often 57.5 µM), inactives show top-dose activity change, negative = active | actives 1.9% (n = 340,000); active = well fitted falling curve with a large enough effect; inconclusive = small, poorly fitted or top-dose-only effect; inactive = no such curve, though single readings can be large or run the other way; also: potency is read from the fitted curve at half-maximal effect; the source files actives as falling curves though it sought activators and does not explain the sign; nearly all actives have a fitted effect of over 65% in size
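Buffer: 100 mM Tris/HCl pH8, 100 mM KCl, 0.05% low protease BSA, 2.5% glycerol, 0.01% Tween-20. ClpP 10 microg/mL final; 20 min RT; delta FRET normalized to ADEP and DMSO controls.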
RXFP1 ag = activates the human relaxin receptor RXFP1; Potency, µM (titrated, usually from 57.5 µM), for inactives: at the highest dose activation, hits mostly activators; actives 0.3% (n = 370,000); Q9HBX9; HEK293T-RXFP1 cAMP TR-FRET, 30 min; response scale: percent of porcine relaxin response, buffer zero; also: potency is read from the fitted curve at half-maximal effect; % is scaled to controls: 0 for no effect and ±100 for the full control effect; nearly all actives have a fitted effect of over 60% in size
Target sequence (Q9HBX9 whole entry, looked up): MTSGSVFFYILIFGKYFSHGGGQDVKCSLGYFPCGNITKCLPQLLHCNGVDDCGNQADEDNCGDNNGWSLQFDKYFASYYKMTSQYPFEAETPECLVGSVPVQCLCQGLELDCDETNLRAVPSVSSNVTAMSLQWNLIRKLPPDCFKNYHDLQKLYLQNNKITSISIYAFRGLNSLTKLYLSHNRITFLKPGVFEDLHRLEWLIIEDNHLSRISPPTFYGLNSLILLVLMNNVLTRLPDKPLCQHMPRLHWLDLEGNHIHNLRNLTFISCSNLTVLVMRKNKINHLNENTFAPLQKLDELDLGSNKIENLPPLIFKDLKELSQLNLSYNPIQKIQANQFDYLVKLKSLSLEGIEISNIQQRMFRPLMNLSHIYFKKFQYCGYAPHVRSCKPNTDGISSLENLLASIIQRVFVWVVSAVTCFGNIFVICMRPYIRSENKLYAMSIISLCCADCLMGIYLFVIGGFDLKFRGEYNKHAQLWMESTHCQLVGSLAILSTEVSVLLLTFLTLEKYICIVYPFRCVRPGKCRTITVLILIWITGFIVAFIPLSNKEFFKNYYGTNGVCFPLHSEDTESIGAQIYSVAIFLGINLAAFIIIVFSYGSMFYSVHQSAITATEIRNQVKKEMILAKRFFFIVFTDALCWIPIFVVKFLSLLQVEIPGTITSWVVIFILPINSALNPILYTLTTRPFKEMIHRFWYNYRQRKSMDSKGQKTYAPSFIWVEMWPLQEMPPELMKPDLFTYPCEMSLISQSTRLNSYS
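cAMP rise read by TR-FRET after 30 min, 37C compound exposure (up to 58 uM) in RXFP1-transfected HEK293 cells with Ro 20174 present. EC50 from Hill-equation fits, with 29 nM porcine relaxin as 100% and buffer as basal.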
pAkt inh = inhibitors of Akt phosphorylation; activity change, % for hits at 50 µM; actives 0.32% (n = 360,000); AID 651550; Neuro2A IGF-stimulated pAkt S473 HTRF, 20 min; active compounds read low; in the data active = activity change below about -80%; inconclusive = mostly about -51% to -80%; also: % is scaled to controls: 0 for no effect and ±100 for the full control effect
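Neuro2A cells in DMEM with 0.5% FBS, overnight at 37 deg C, given compound at single 50 µM final, then IGF (6 nM final) for 20 min at 37 deg C. Lysed; phospho-Akt Ser473 by HTRF after 24 h, 665/615 ratio.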
gsp ag = gsp mutant agonism. gsp mutant cells, cAMP HTRF, 30 min. Potency, µM (series often up to 76.9 µM), without a hit: at the highest dose activation (cAMP increase), usual class: activators. AID 624287. actives 0.13% (n = 340,000); active = well fitted activation curve with a large enough effect; inconclusive = small, poorly fitted or top-dose-only effect, or another doubt; inactive = no such curve, though single readings can be large or run the other way; cell line not stated here;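 also: phosphodiesterase inhibitor Ro 20-1724 added with compounds to block cAMP breakdown; potency is read from the fitted curve at half-maximal effect; nearly all actives have a fitted effect of over 60% in size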
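Cells stably selected in G418 were plated at 2000/well, grown 16-24 hr, then given compounds in DMSO with the PDE inhibitor […] (300 uM solution added) for 30 min at 37C; cAMP was read by HTRF.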
RXFP1 antagonist = antagonists of human relaxin receptor RXFP1; Q9HBX9; HEK293-RXFP1, relaxin-stimulated cAMP HTRF, 30 min; active compounds read low; activity change, negative = inhibition, % at 57.5 µM; actives 0.59% (n = 350,000);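 active = activity change of -60% or lower, but not beyond a set lower limit; inconclusive = change between -60% and -40%, or beyond the set limit; inactive = change above -40%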; also: % is scaled to controls: 0 for no effect and ±100 for the full control effect
gsp antag = gsp mutant antagonism; gsp-mutant cells, cAMP HTRF, 30 min; Potency, µM (titrated, usually from 76.9 µM), for inactives: at the top dose activity change, negative = inhibition, usual class: inhibitors; actives 0.4% (n = 340,000); calls by dose curve; cell line not stated here;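 also: intracellular cAMP measured with PDE inhibitor Ro 20-1724 present during compound exposure; potency is read from the fitted curve at half-maximal effect; % is scaled to controls: 0 for no effect and ±100 for the full control effect; nearly all actives have a fitted effect of over 65% in size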
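HTRF cAMP read-out (cAMP-d2 plus anti-cAMP antibody-K in lysis buffer, 30 min RT). Before lysis, cells are exposed to compounds with […] for 30 min at 37C in DPBS containing Ca/Mg, BSA and Tween 20.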
ClpP validation = Bacillus subtilis ClpP inhibition, validated hit; shares compounds with ClpP mod; purified B. subtilis ClpP, FRET-FV substrate cleavage, 20 min; Potency, µM (highest dose often 57.5 µM), without a hit: at the top dose activity change, negative = inhibition, most hits filed as inhibitors; actives 40% (n = 470); also: potency is read from the fitted curve at half-maximal effect; % is scaled to controls: 0 for no effect and ±100 for the full control effect; nearly all actives have a fitted effect of over 70% in size
* hit, by the source's call; i = inactive; ? = inconclusive; . = no result shown; [ ] = remark or other dose. Unless noted, calls follow the shape of the dose curve; as a rule, active = well fitted curve in the direction sought with a large enough effect; inconclusive = small, poorly fitted or top-dose-only effect, or another doubt; inactive = no such curve, though single readings can be large; an effect the other way counts as inactive or inconclusive.

SMILES	ClpP mod	RXFP1 ag	pAkt inh	gsp ag	RXFP1 antagonist	gsp antag	ClpP validation
O=C(Cc1ccccc1)Nc1ccc(-c2nnc(-c3ccco3)o2)cc1	8.91µM*	8.9%	i	3.9%	0.6	13.4%	-20.5%
COc1ccc(C(=O)n2cc(C(=O)c3cc(C)ccc3O)cn2)cc1OC	96.3%	-0.6%	i	1.6%	-3.2	3.8%	6.0%
COc1ccc(NC(=O)c2ccco2)cc1NC(=O)COc1cc(C)ccc1C(C)C	49.2%	-0.4%	.	.	.	.	2.4%
C#CC(C)(CC)OC(=O)c1ccccc1C(=O)O (configuration not stated)	.	.	.	.	8.1	.	.
CC1CCCC(C)N1C(=O)COC(=O)CNC(=O)c1sc2ccccc2c1Cl (configuration not stated)	-1.0%	12.0%	i	5.1%	-8.3	-13.7%	.
CC1=C(c2ccc(C)c(C)c2)S(=O)(=O)N(Cc2ccc(C(=O)NCc3cccc(C)c3)cc2)C1=O	10µM*	-1.1%	.	.	-9.3	.	15.3µM*
O=C(Nc1ccc2nn(-c3ccccc3)nc2c1)c1ccc(-c2cccc(Cl)c2)o1	58.7%	6.4%	.	.	-19.2	.	-17.0%
CCCc1cc(=O)n2c(nc3ccccc32)[nH]1	7.08µM*	0.2%	i	0.9%	4.1	-3.6%	13.7µM*
S=C(NCCCN(Cc1ccc(Cl)cc1)c1ccc(Br)cn1)NCc1ccc2nc[nH]c2c1	-6.8%	.	.	.	.	.	.
O=C1NC(c2ccco2)Nc2ccccc21 (configuration not stated)	10µM*	1.5%	i	5.8%	-0.4	2.1%	24.3µM*
CCCC(C)C(=O)Nc1ccc2c(c1)OCCO2 (configuration not stated)	3.55µM*	0.2%	i	-1.5%	-7.4	-0.4%	-0.3%
COc1ccc2nc(NC(=O)c3ccc(-n4nc(C)cc4C)cc3)sc2c1	-103.5%	8.8%	i	-14.7%	-8.0	11.0%	27.3µM*
COc1ccccc1NC(=O)Cn1cnc2c(cnn2-c2ccc(C)c(C)c2)c1=O	36.0%	0.6%	i	-7.4%	.	-14.2%	-29.8%
COc1cc2c(cc1NC(=O)C(C)N1CCN(S(=O)(=O)c3ccc(C)c(C)c3)CC1)oc1ccccc12 (configuration not stated)	3.16µM*	3.3%	i	30.8%	-1.4	12.2%	?
COc1ccccc1CC1CC(=O)N(c2ccc([N+](=O)[O-])cc2)C1=O (configuration not stated)	-1.5%	.	i	-9.7%	7.8	.	.
CC(OC(=O)c1nn(C(C)C)c(=O)c2ccccc12)C(=O)Nc1ncc(Cl)cc1Cl (configuration not stated)	42.2%	0.1%	i	15.1%	-6.2	7.4%	-4.6%
CCOC(=O)C1(C)CCCN1C(=O)c1ccc(OC)cc1 (configuration not stated)	0.1%	.	i	.	.	.	.
Cc1[nH]cnc1-c1ccc(Cl)cc1	.	.	.	.	13.2	.	.
O=C(CCn1nnc2ccccc21)N1CCN(c2ccccc2)CC1	60.5%	-0.3%	i	13.4%[15.4 µM]	2.8	-2.6%	-0.9%
Cc1nc(-c2ccc(OCC(C)C)c(C#N)c2)sc1C(=O)O	.	.	.	.	-38.3	.	.
COC(=O)c1ccc(-c2ccco2)n1Cc1cccc(C)c1	?	-1.9%	i	25.8%	-21.6	-16.2%	.
CCC(=O)Nc1ccc(-c2nnc(-c3ccccc3)o2)cc1	2.82µM*	9.1%	i	-5.8%	-8.3	27.2%	7.69µM*
Cn1cc(C(=O)[C@@H]2CCc3nc[nH]c3C2)c2ccccc21	.	.	.	.	6.0	.	.
CCCN(CCC)C(=O)Cn1c(SCc2cccc(F)c2)nc2cccnc21	4.3%	3.8%	.	.	17.3	.	.
O=C(N/N=C1\C2CN3CCN(C2)CC1(c1ccccc1)C3)c1ccc(F)cc1	.	1.5%	i	-3.3%[15.4 µM]	-9.4	10.6%	.
SMILES	ClpP mod	RXFP1 ag	pAkt inh	gsp ag	RXFP1 antagonist	gsp antag	ClpP validation
CN(C)CCOC1c2ccccc2CCc2ccc3ccccc3c21 (configuration not stated)	44.7%	.	i	1.9%[15.4 µM]	-24.1	12.2%	-0.5%
C/C=C/c1cccc(-c2nc(C(=O)NC3Cc4ccccc4C3)cc3c2[C@@H](CCO)N(C(C)=O)C3)c1	-1.0%	.	i	.	.	.	.
O=C(c1ccc(Cl)c(S(=O)(=O)N2CCc3ccccc32)c1)N1CCN(c2ccccc2O)CC1	-5.6%	.	i	-8.0%[15.4 µM]	-15.3	?	.
Cc1cc(CC(C)C)n(-c2nc3ccccc3c(=O)n2OCC(=O)N(C)C)n1	-2.8%	0.4%	i	-14.8%	-4.8	4.2%	.
N#Cc1cnn(-c2ccccc2)c1NC(=O)c1ccccc1F	-4.5%	-2.1%	i	-6.3%	0.4	0.4%	.
CCNc1ccc(C(=O)OCC(=O)N2CCCC2)cc1[N+](=O)[O-]	97.6%	1.0%	i	7.1%[15.4 µM]	-2.2	-5.9%	-1.1%
COc1ccc(-c2ccnc(-c3ccc(OCCCF)cc3)n2)cc1	7.94µM*	1.5%	i	?	-4.7	-12.8%	-6.8%
CCc1ccc(NC(=O)c2c(Cl)nc(C)c(Cl)c2C)cc1	43.4%	-0.9%	i	1.0%[15.4 µM]	-13.2	-9.0%	-0.2%
CC(C)c1nn2c(=O)cc(COC(=O)c3ccc(NC(=O)c4ccccc4Cl)cc3)nc2s1	-19.0%	5.9%	.	.	-4.2	.	.
CNC(=O)c1cc(S(=O)(=O)N2CC(C)OC(C)C2)ccc1N1CCOCC1 (configuration not stated)	36.7%	0.7%	i	-3.5%[15.4 µM]	-1.5	2.2%	-1.1%
Cn1c(=O)c2c(SCC(=O)NCc3ccc(F)cc3)nc(-c3ccccc3Cl)nc2n(C)c1=O	-1.0%	22.2%	.	.	-2.9	.	.
O=S(=O)(c1ccc2c(c1)CCCC2)N1CCN(c2nc(-c3cccs3)nc3ccccc23)CC1	8.91µM*	.	.	.	.	.	24.3µM*
O=S(=O)(/N=C(/Sc1ccccc1)c1ccccc1)c1ccc(Cl)cc1	-4.8%	.	.	.	.	.	.
Cn1c(=O)c2c(-c3ccc(Cl)cc3)n(Cc3ccc(Cl)cc3)cc2n(C)c1=O	10µM*	1.2%	.	.	-19.2	.	38.5µM*
O=S(=O)(c1ccc2c(Cl)cccc2c1)N1CCN(c2nc(-c3cccs3)nc3ccccc23)CC1	4.47µM*	.	.	.	.	.	21.7µM*
